Source: PubChem BioAssay (Broad Institute)
Compounds with a hit are over-represented: about 3.4% of the library has one in this group of screens.
Wnt bcat act: activators of Wnt/beta-catenin signaling | activation, % at 9.35 µM | 1.2% of 300,000 active | Wnt/beta-catenin reporter cell assay, activator, plate reader; in the data active = activation above about 30%, passing the limit was not always enough; inconclusive = no clear call, values can overlap the other calls;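 note: 0% = neutral control wells and 100% = positive control wells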
esBAF inh: blocks esBAF chromatin remodeling in mouse ES cells | reporter increase, % at 12.5 µM | Bmi1-luciferase knock-in reporter, 24 h; 100% = twice the neutral-well signal | AID 602393 | 2% of 350,000 active; in the data active = activation above about 40%; inconclusive = no clear call, values can overlap the other calls;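 note: 0% = median of the plate's neutral control wells and 100% = double that signal; a rise in the Bmi1 reporter signal indicates esBAF inhibition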
miR-122 sensor: blocks miR-122 activity in Huh7 sensor cells. Huh7 miR-122 Renilla luciferase sensor, 48 h; neutral wells = 0, positive control = 100. activation (reporter increase), % at 12.5 µM. 0.3% of 340,000 active. AID 602342;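 active = mean replicate activation score at least 90 and every replicate individually at or above 90; inconclusive = only one of the two criteria met; inactive = neither criterion met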;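 note: higher luciferase means less miR-122 activity so hits act as miR-122 inhibitors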
HIV Env fusion: HIV envelope-mediated fusion inhibition; HeLa-JRFL Env/CEM21 cell fusion, luciferase; inhibition, % at 12.3 µM; 1.1% of 360,000 active;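 active = mean replicate inhibition score of at least 50 and every replicate individually at or above 50; inconclusive = only one of the two criteria met; inactive = mean below 50 and not all replicates reaching 50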;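 note: 0% = plate neutral controls and 100% = maraviroc near 300 nM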
MITF act: activators of MITF-driven TRPM1 promoter activity in SK-MEL-5 cells. SK-MEL-5 TRPM1-promoter luciferase, 24 h; % of positive control, neutral wells = 0. activation, % at 12.5 µM. 0.75% of 300,000 active. AID 588334;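 active = mean activation of at least 80% with every replicate also reaching 80%; inconclusive = mean reaches 80% but some replicate falls short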;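 note: 0% = neutral control wells and 100% = parthenolide positive control wells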
* marks the source's active call; other numbers are inactive results; ? = inconclusive; / = no result given; [ ] = remark or other dose.

SMILES | Wnt bcat act | esBAF inh | miR-122 sensor | HIV Env fusion | MITF act
Cc1ccc(CNc2nc(NCC3CC3)nc3ccsc23)c(C)c1 | -16 | -49 | -9 | 45 | /
Cc1ccc(S(=O)(=O)N(C)C[C@@H]2Oc3ccc(N(C)C)cc3CC(=O)N([C@@H](C)CO)C[C@H]2C)cc1 | / | -1 | -3[16.7 µM] | / | /
COCCC1CCCCN1C(=O)c1cc(COc2cccc(C(C)=O)c2)on1 (configuration not stated) | 14 | 65* | -6 | -26 | 27
C[C@H](CO)N1C[C@H](C)[C@H](CN(C)S(=O)(=O)c2ccccc2)Oc2ccc(NC(=O)Cn3cnnn3)cc2CC1=O | / | -2 | 6[16.7 µM] | 65*[16.7 µM] | /
CCOC(=O)c1cc(=O)n2c(nc3ccccc32)[nH]1 | 16 | 55* | 6 | -17 | 28
COc1cccc(/C=C2\CCC(C3CCCC3)C2=O)c1OC (configuration not stated) | 30 | 67* | -6 | -20 | 75
Cc1ccc2[nH]c3c(c2c1)CCC3=O | / | 11 | -4 | / | -6
CCOC(=O)Cc1csc(NC(=O)c2ccc(F)cc2)n1 | 0 | 19 | -5 | -3 | 9
COc1ccc(/C=N/N2CCOCC2)cc1OCc1ccccc1 | -4 | -8 | -3 | 4 | -1
Cc1nc(N)sc1-c1csc(Nc2ccc(Cl)cn2)n1 | 3 | 30 | -3 | / | 16
COc1ccc(C)cc1NC(=O)CSc1nnnn1Cc1ccccc1 | 44* | / | -2 | 1 | -5
CCn1ccc(C(=O)Nc2ccccc2Cl)n1 | / | / | / | -43 | 85*
O=C(Nc1ccccc1)OCc1cc(-c2ccccc2Cl)on1 | / | 50* | / | / | 65
O=S(=O)(c1cccc(-c2nnc(-c3ccc(Br)cc3)o2)c1)N1CCCCCC1 | / | 9 | 0 | 60* | /
COc1ccc(N(C(=O)CNC(=O)c2ccco2)C(C(=O)NC2CCCCC2)c2ccncc2)cc1 (configuration not stated) | -1 | -4 | -3 | -9 | -9
Cc1ccc(Cc2c(-c3cccc(Cl)c3)nc3ccc(Cl)cn23)cc1 | 14 | 1 | 1 | -78 | /
CC(=O)c1ccc(N2CCN(C(=O)c3cc4c(-c5ccccc5F)nn(C)c4s3)CC2)cc1 | -3 | -10 | -5 | 66* | /
CC(Oc1ccc(Cl)cc1Cl)C(=O)Nc1ccc2oc(-c3ccncc3)nc2c1 (configuration not stated) | -4 | 14 | -6 | 64* | /
COCc1nnc(NC(=O)C2CCN(C(=O)c3ccco3)CC2)s1 | 2 | 0 | / | -2 | /
Cc1ccc(OCc2cc(C(=O)N3CCN(c4ccccc4)CC3)no2)cc1C | 36* | ? | -9 | -69 | 83*
O=C(Nc1ccc(N2CCCC2=O)cc1)c1cccc(F)c1 | 27 | / | / | / | 58
O=C([C@H]1[C@H](CO)[C@H]2Cn3c(ccc(-c4ccncc4)c3=O)[C@H]2N1CCC(F)(F)F)N1CCOCC1 | / | -4 | 2[16.7 µM] | / | /
O=S(=O)(c1ccc(Cl)cc1)N1CCN(Cc2ccc(O)c3ncccc23)CC1 | 36* | / | / | -5 | -64
O=C(Cc1ccccc1)N1CC[C@H]2[C@H](CO)Nc3ccc(Br)cc3[C@H]21 | / | -4 | -2[16.7 µM] | / | /
CC(C)CC#Cc1ccc2c(c1)O[C@H](CN(C)Cc1cccc(F)c1)[C@@H](C)CN([C@@H](C)CO)S2(=O)=O | / | 0 | 45[16.7 µM] | 6[16.7 µM] | /
SMILES | Wnt bcat act | esBAF inh | miR-122 sensor | HIV Env fusion | MITF act
O=C(C[C@@H]1CC[C@@H]2[C@H](COC[C@@H](O)CN2Cc2nccs2)O1)NCc1ccc(Oc2ccccc2)cc1 | / | 18 | -6[16.7 µM] | / | /
COc1ccc(-c2ncncc2-c2ccc(Cl)cc2)c(O)c1 | -7 | -9 | -1 | 56* | 16
Cc1ccccc1N(C(=O)CCCC(=O)Nc1ccccn1)C(C(=O)NC1CCCC1)c1ccc(O)cc1 (configuration not stated) | -2 | -1 | 132* | 4 | 1
O=C(C[C@@H]1C=C[C@@H](NC(=O)C2CCOCC2)[C@@H](CO)O1)NCC1CCCCC1 | / | 1 | / | 14[16.7 µM] | /
Cc1ccc(S(=O)(=O)N(C)C[C@H]2Oc3ccc(NC(=O)CCN4CCOCC4)cc3C(=O)N([C@@H](C)CO)C[C@H]2C)cc1 | / | 1 | 19[16.7 µM] | / | /
C[C@@H]1CCCCO[C@@H](CN(C)C(=O)c2ccncc2)[C@@H](C)CN([C@@H](C)CO)C(=O)c2cc(NS(=O)(=O)c3ccccc3)ccc2O1 | / | -2 | 2[16.7 µM] | 8[16.7 µM] | /
[N-]=[N+]=NCc1ccccc1C[C@@]1(C(=O)N2CCCCC2)N=C(c2ccc(OCCCO)cc2)O[C@@H]1c1ccccc1 | / | / | / | 26[16.7 µM] | /
COc1ccc(-n2nnnc2-c2cnc(N3CCCC3)nc2C(F)(F)F)cc1 | / | 11 | -1 | 72* | /
Cc1ccc(-c2csc3nnc(SCC(=O)Nc4nsc(-c5ccccc5)n4)n23)cc1 | / | -3 | 1 | 44 | 7
Cc1cc(C(=O)Nc2ccc3c(c2)C(=O)N(C)[C@@H]2CC[C@H](CC(=O)NCC(F)(F)F)O[C@@H]2CO3)no1 | / | -3 | -8[16.7 µM] | -16[16.7 µM] | /
COCCN=c1scc(C)n1/N=C/C1CC2C=CC1C2 (configuration not stated) | -1 | / | / | 63* | -2
N#CCc1nc(CSc2nc3ccccc3s2)cs1 | / | 62* | -2 | -23 | 46
OC[C@@H]1CN(Cc2ccc(-c3ccccc3)cc2)C[C@H](n2cnc3c(NCc4ccc(F)cc4)ncnc32)O1 | / | -10 | -9 | 51 | /
COc1ccc(NC(=O)N(C)C[C@H]2OCCCC[C@@H](C)Oc3ccc(NC(=O)Nc4ccc(F)cc4)cc3C(=O)N([C@@H](C)CO)C[C@H]2C)cc1 | / | 5 | 14[16.7 µM] | -12[16.7 µM] | /
COc1ccc2nc(NC(=O)C3CCN(C(=O)c4ccco4)CC3)sc2c1 | 10 | 53* | -1 | 15 | /
CC(C)C1CC(N(C)C)=CC(=S)N1 (configuration not stated) | -2 | / | / | 58* | /
Cc1ccc(S(=O)(=O)N2CCCCC2)cc1NC(=O)Cn1c(=O)cnc2ccccc21 | 2 | 5 | 8 | 59* | 5
Cc1noc(C)c1NC(=O)N(C)C[C@@H]1Oc2c(NS(C)(=O)=O)cccc2C(=O)N([C@H](C)CO)C[C@H]1C | / | 6 | -1[16.7 µM] | -2[16.7 µM] | /
Cc1ccnc(Nc2nc(-c3ccc(Cl)cc3)cs2)c1 | 6 | 67* | -7 | -28 | 13
CCn1c(C)cc(/C=C2/SC(=O)N(C(C)C(=O)OC)C2=O)c1C (configuration not stated) | 47* | 30 | -16 | -32 | ?
COCCNC(=O)C[C@@H]1C[C@@H]2c3cc(NC(=O)CN(C)C)ccc3O[C@@H]2[C@@H](CO)O1 | / | -5 | 0[16.7 µM] | -6[16.7 µM] | /
CC[C@@H]1[C@H]2CCCC(=O)N3CC[C@@H](C[C@@H]1OC(=O)NCc1ccccc1)[C@@H]23 | -2 | -1 | 1 | -18 | 1
Cc1cc(C)c2nc(C(F)(F)F)nc(N3CCN(C(=O)c4ccco4)CC3)c2c1 | -1 | -2 | -6 | 73* | -4
Cc1ccc(-c2csc(CC(N)=O)n2)cc1 | 4 | 9 | 3 | -5 | -2
CC(=O)Nc1nc2c(C)c(Cl)ccc2s1 | 0 | 4 | 0 | 13 | -19
C[C@@H]1CCCCO[C@@H](CN(C)S(=O)(=O)c2ccc(Cl)cc2)[C@H](C)CN([C@H](C)CO)C(=O)c2cc(NC(=O)Nc3ccc(F)cc3)ccc2O1 | / | 0 | -11[16.7 µM] | 25[16.7 µM] | /
